Bioassay records: PubChem BioAssay, several laboratories
BoNT A protease – inhibitors of Botulinum neurotoxin A light chain protease; multiplex microsphere protease substrate cleavage, flow cytometry; inhibition, % at 10 µM; 0.17% of 360,000 active; AID 588499
Anthrax LF inh2 – anthrax lethal factor protease inhibition | P15917 | multiplex microsphere protease cleavage assay, LF | inhibition, % at 10 µM | 0.12% of 360,000 active | AID 588501
Bead autofluor – counter-screen for toxin protease inhibitors: compound fluorescence | 3.1% of 360,000 active | fluorescence intensity (test concentration not listed) | compound autofluorescence counterscreen, microsphere flow cytometry; stronger effect = higher value; in the data active = fluorescence intensity above about 16000; inconclusive = no clear call, values can overlap the other calls
MazEF act – MazEF (E. coli) toxin RNase activation | FAM/BHQ RNA-DNA oligo cleavage fluorescence, 5 h | activation, % at 20 µM | 0.32% of 350,000 active; in the data active = activation above about 50%
BoNT F protease – BoNT F light chain protease inhibition; 0.22% of 360,000 active; AID 588497; Multiplex microsphere protease cleavage assay, flow cytometry; inhibition, % at 10 µM; in the data active = inhibition above about 35%, passing the limit was not always enough; inconclusive = no clear call, values can overlap the other calls
A number is an active result; . = inactive; ? = inconclusive; / = no result shown. Most compounds without a hit are left out; they make up all but 3.7% or so of the library. Rule as the data show it, unless noted: active = inhibition above about 30%; inconclusive = no clear call, values can overlap the other calls; inactive = below that.

SMILES | BoNT A protease | Anthrax LF inh2 | Bead autofluor | MazEF act | BoNT F protease
CCOC(=O)N1CCC(NC(=O)c2oc3c(C)c(C)ccc3c2C)CC1 | . | . | . | . | .
CCS(=O)(=O)N1CCN(c2ccccn2)CC1 | . | . | 26268 | . | .
COC(=O)N1CCC2CC1c1c(Cl)cccc12 (centres undefined) | . | . | . | / | .
Cc1cc(C)n(-c2nc3ccccc3c(=O)n2OCC(C)C)n1 | . | . | . | . | .
NNc1nc(-c2ccccc2)cc(-c2ccccc2O)n1 | ? | . | 22292 | . | .
Clc1ccccc1CSc1snnc1-c1ccccc1 | ? | . | 20983 | . | .
COC(=O)c1sc2ncccc2c1OCc1ccc(Cl)cc1 | . | ? | ? | . | .
CCC(NC(=O)C1CCCC1)c1ccccc1 (centres undefined) | . | . | . | . | ?
COc1ccc(CN2CCN(c3ncccn3)CC2)c(OC)c1 | . | . | 22491 | . | .
CCOC(=O)c1nn(-c2ccc(OCC)cc2)c2nc(CC(C)C)c(C#N)c(=O)n12 | . | . | 16776 | . | .
CC(=O)Nc1ccc(-c2ccnc3c2CC(C(=O)Nc2cccc(C(C)=O)c2)O3)cc1 (centres undefined) | . | . | . | / | .
CC(C)(C)C1CCc2onc(C(=O)N3CCOCC3)c2C1 (centres undefined) | . | . | . | . | .
O=C(Nc1ccc(S(=O)(=O)Nc2ccccn2)cc1)c1cccc([N+](=O)[O-])c1 | . | . | . | . | .
CC(=O)c1cccc(NC(=O)C2(C)Cc3c(-c4cccc(C(F)(F)F)c4)ccnc3O2)c1 (centres undefined) | . | . | . | / | .
Cc1cc(C(=O)CN2C(=O)NC(Cc3c[nH]c4ccccc34)C2=O)c(C)n1C (centres undefined) | . | . | 23788 | . | .
COc1ccccc1OCCCCn1c(C(C)O)nc2ccccc21 (centres undefined) | . | . | . | . | .
COc1cc(S(=O)(=O)Nc2cccc(C(=O)O)c2)c(OC)cc1Cl | ? | . | 20274 | . | .
O=C(O)C1OC2OC3(CCCCC3)OC2C2OC3(CCCCC3)OC12 (centres undefined) | . | . | . | . | 35.7
CCOC(=O)c1ccc(NC(=O)Nc2ccc3c(c2)OCCO3)cc1 | . | . | . | . | .
CCOc1ccccc1NC(=O)c1cc2ccccc2oc1=O | . | . | . | . | 39.9
O=C(Cn1cnc2ccccc2c1=O)Nc1ccc2c(c1)CCC2 | . | . | 23574 | . | .
Cc1ccc(CNC(=O)c2sc3nc4c(c(C(F)(F)F)c3c2N)CCC4)cc1 | ? | . | 24632 | . | .
Nc1ncnc2nc(SCCN3CCCCC3)[nH]c12 | . | . | 16379 | . | .
Cc1ccc(N2C3=C(C(=O)CC(C)(C)C3)C(c3cn(C)nc3C)C3=C2CC(C)(C)CC3=O)cc1 | . | . | 20845 | . | .
COc1ccc(N/C(N)=N/c2nc(CSc3ccc(C)cc3)cc(=O)[nH]2)cc1 | . | . | . | . | .
SMILES | BoNT A protease | Anthrax LF inh2 | Bead autofluor | MazEF act | BoNT F protease
CC1CCc2c(sc(N)c2C(N)=O)C1 (centres undefined) | . | . | 17162 | . | .
Cc1ccc(C(=O)NNC(=O)CSc2nnc(-c3ccncc3)n2-c2ccc(C)cc2)cc1 | . | . | 20719 | / | .
Cc1ccc(N2C(=O)CSC2c2c(F)cccc2Cl)cc1 (centres undefined) | ? | . | 17035 | . | .
COc1cc(C2C(C#N)=C(N)N(N(C)C)C3=C2C(=O)CC(C)(C)C3)ccc1O (centres undefined) | . | . | . | . | ?
CCn1c(SCC(=O)N2CCCC2)nc2ccccc2c1=O | . | . | 19212 | . | .
CC(C)(C)OC(=O)N1CCC(C(=O)Nc2cccc(C(=O)NCc3ccccc3)c2)CC1 | . | . | . | . | .
CC1CC(CCN)(c2ccccc2)C(C)CN1C (centres undefined) | ? | . | . | . | ?
COc1ccc(CN2CCN(c3cccc(C)c3C)CC2)cc1OC | . | . | 17421 | . | .
COc1ccc(O)c(C2NC(CC(C)C)(C(=O)O)C3C(=O)N(Cc4ccccc4)C(=O)C23)c1 (centres undefined) | . | . | 16430 | . | .
O=C(CCn1nnc2ccccc21)Nc1nnc(-c2ccccc2F)s1 | . | . | 22751 | . | .
Oc1ccc2ccccc2c1C1Nc2cccc3cccc(c23)N1 | . | . | 23653 | . | .
Cc1cc(C)c(OCCN2C(=O)NC(C)(C)C2=O)c(Cl)c1 | . | . | 22616 | . | .
Cc1ccccc1-c1csc(N)n1 | . | . | . | . | .
O=C(CCc1nc2ccccc2c(=O)[nH]1)Nc1cc(C(F)(F)F)ccc1N1CCCC1 | . | . | . | . | .
COc1ccc(-n2nnnc2SCC(N)=O)cc1 | . | . | . | . | .
C=CCn1c(Cc2c[nH]c3ccccc23)nnc1SCC(=O)NCc1ccccc1 | . | . | 23009 | . | .
COc1cc(C(=O)N2CCCCC2)ccc1OCC(=O)Nc1ccc(F)cc1 | . | . | . | . | .
COc1ccc(N(CC(=O)N2CCc3ccccc32)S(=O)(=O)c2c(C)n[nH]c2C)cc1 | ? | . | 17257 | . | .
COc1ccc(NC(=O)CSc2ncn(-c3ccccc3)n2)cc1Cl | . | . | 19084 | . | .
CCCCNC(=O)C1(C)CCCCN1C(=O)c1ccc(OC)c(C(F)(F)F)c1 (centres undefined) | . | . | . | / | .
Cc1ccc(C(c2nnnn2C2CCCCC2)N(C)C2CCCCC2)cc1 (centres undefined) | . | . | . | . | .
Cc1nc2sc(C(=O)Nc3ccccc3Cc3ccccc3)c(C)c2c(=O)[nH]1 | . | . | . | . | .
COc1ccc(OCC(=O)Nc2ncc3c(n2)CC(C)(C)CC3=O)cc1 | ? | . | 22939 | . | .
C/C(=N\OC(=O)c1ccc(Cl)cc1)c1nccs1 | . | . | 24861 | . | .
CC(C)(C)Cc1c(-c2cccc(Br)c2)nc2ccc(Br)cn12 | . | . | . | / | .
SMILES | BoNT A protease | Anthrax LF inh2 | Bead autofluor | MazEF act | BoNT F protease
COc1cc(CNn2cnnc2)ccc1OCC(=O)NC1CCCCC1 | . | . | 24056 | . | .
COc1cc(CN2CCC(C(=O)N3CCC(C)CC3)CC2)cc(Br)c1O | . | . | . | . | .
COc1ccc(S(=O)(=O)NCCC(=O)NCc2ccccc2)cc1 | . | . | 21763 | . | .
O=S(=O)(NCc1cccs1)c1ccccc1Cl | . | . | . | . | .
COCCNC(=O)c1ccc2c(c1)nc(C)n2-c1cccc(Cl)c1 | . | . | . | . | .
COc1ccc(-c2csc(C(O)c3ccc(F)c(OC)c3)n2)cc1 (centres undefined) | . | . | . | / | .
O=C(NCc1ccccc1)c1[nH]c(C(F)(F)F)nc1-c1ccccc1 | . | . | . | / | .
CCN1CCN(S(=O)(=O)c2cccc([N+](=O)[O-])c2)CC1 | . | . | . | . | .
O=C1/C(=C\c2cccs2)N=C(c2cccs2)N1Nc1ccccc1 | 68.5 | 50.1 | . | . | 39.9
CCC(C)(C)NC(=O)CN(C(=O)CCC(=O)Nc1nccs1)c1ccc2c(c1)OCCO2 | . | . | . | . | .
CC(=O)Nc1ccc(NC(=O)CN(c2cccc(C)c2)S(C)(=O)=O)cc1 | . | . | 22430 | . | .
CCN1CCN(c2nc(-c3ccccn3)nc3ccccc23)CC1 | . | . | 24768 | . | .
